Measurements from ChEMBL document CHEMBL4296182, “CO-ADD screening of NIH NCI Diversity Set V”.

What follows are molecules tested on Staphylococcus aureus (assay: Antibacterial activity against Staphylococcus aureus MRSA ATCC 43300 (CO-ADD:GP_020); MIC in CAMBH media using NBS plates, by Resazurin F(560/590)). Conditions: Concentration 20 uM, ASSAY_TEST Inhibition of Bacterial Growth, detection method Resazurin, Fluorescence (ex560/em590), MEDIA CAMHB, plate type 384well, CORNING #3640, time 18 hr.
Assay type: functional
`Clc1ccc2nc3ccccc3cc2c1` was tested, and the Inhibition was 16.29%. In the case of `O=C(c1ccccc1)c1ccc[nH]1`, the Inhibition is reported as -0.8%. For `CC(=O)Oc1c(C)c(OC(C)=O)c2c(c1C(C)=O)OC1CC(=O)C(C(C)=O)=C(O)C21C` (centres undefined), the Inhibition was 13.8%. Molecule `CN(C)CCCN1c2ccc3ccccc3c2Sc2cccc(Cl)c21` has an Inhibition of -10.96%. `Oc1cc(CNC2CCCCC2)c(O)cc1CNC1CCCCC1` gave an Inhibition of 1.43%. `CC(NC(=O)c1ccc(Cl)c(Cl)c1)c1ccc(-c2ccccc2)cc1` (centres undefined) showed an Inhibition of 12.08%. Work on `Cc1nccnc1Sc1ccccc1` yielded an Inhibition of 3.9%. In the case of `CC(C)COc1nc2c(c(=O)n(C)c(=O)n2C)n1C`, the Inhibition is reported as -1.72%. With `CC(C)(C)c1ccc(OCC(=O)O)cc1` the Inhibition was 4.22%. With `Cc1cc(O)cc2c1[C@H]1CC[C@]3(C)C(=O)CC[C@H]3[C@@H]1C=C2` the Inhibition was 24.45%. Molecule `CC(=O)OCCn1c2nc(=O)[nH]c(=O)c-2nc2cc(C)c(C)cc21` has an Inhibition of -0.64%. Molecule `Nc1ncnc(N2CCOCC2)n1` has an Inhibition of -3.61%. With `Cc1ccc(/N=N/c2ccc(N)cc2C)c(S(N)(=O)=O)c1` the Inhibition was -7.58%. In the case of `CCN(CC)CCNC(=O)C(Cl)=C1C(Cl)=C(Cl)C(Cl)=C1Cl`, the Inhibition is reported as 7.61%. Work on `Cc1cc(C)n(C(=N)NC(=O)c2ccccc2)n1` yielded an Inhibition of 12.05%. With `NC(=O)C1=C(N)c2ccccc2C1c1ccccc1` (centres undefined) the Inhibition was -22.4%. In the case of `CCCCCCC(C)OC(=O)c1ccccc1C(=O)O` (centres undefined), the Inhibition is reported as 12.97%. With `CCOc1ccc(NC(=O)c2cc3ccccc3cc2O)cc1` the Inhibition was -0.31%. Work on `NC(CSC1(c2cccc3ccccc23)c2ccccc2-c2ccccc21)C(=O)O` (centres undefined) yielded an Inhibition of 9.31%. Work on `Oc1nc2[nH]c(Cl)nc(Cl)c-2n1` yielded an Inhibition of 12.09%. For `CC(=O)Oc1ccc(OC(C)=O)c2c1CC1(C)OC1(C)C2` (centres undefined), the Inhibition was 13.73%. Molecule `COc1cccc(/C=C2\CCc3ccccc3C2=O)c1` has an Inhibition of 5.14%. For `COC(=O)c1c[n+]([O-])ccc1OC`, the Inhibition was -9.06%. Work on `CCCCSc1cc(O)nc(N)n1` yielded an Inhibition of -2.6%. `c1ccc2c(c1)Oc1cccc3cccc-2c13` gave an Inhibition of 13.84%. `O=C(Nc1ccc2ccccc2c1)c1ccc(Cl)cc1Cl` was tested, and the Inhibition was 8.36%. Work on `COc1cc(/N=N/c2ccccc2C(=O)O)ccc1O` yielded an Inhibition of 46.16%. `Cc1ccn2c(C(C)O)nnc2c1` (centres undefined) was tested, and the Inhibition was 16.33%. `O=C1NCN(CCO)CN1` was tested, and the Inhibition was 3.46%. `O=C(Nc1ccc(C(=O)O)c(O)c1)c1ccccc1` [BENZOYLPAS] was tested, and the Inhibition was -3.42%. In the case of `COc1ccc(Nc2cc(Cl)ccc2C(=O)O)cn1`, the Inhibition is reported as -1.71%. With `Cc1c(COC(=O)NC(C)C)c(COC(=O)NC(C)C)c2n1CS(=O)(=O)C2` the Inhibition was 22.95%. For `C=CCNC(=S)N1CCN(c2ccccc2Cl)CC1`, the Inhibition was 6.69%. `Nc1ccc(C(=O)Nc2ccc(NC(=O)c3ccco3)c(O)c2)cc1` gave an Inhibition of 1%. `O=C(O)c1ccccc1-c1ccccc1C(=O)Nc1ccc2oc(=O)c3ccccc3c2c1` showed an Inhibition of 4.75%. In the case of `O=[N+]([O-])c1ccc(-c2ncc(-c3ccc(Br)cc3)o2)cc1`, the Inhibition is reported as 5.59%. `S=C(Sc1ccc(Cl)cc1)Sc1ccc(Cl)cc1` showed an Inhibition of -6.64%. With `CN(C)S(=O)(=O)Nc1cccc(Br)c1` the Inhibition was 1.46%. `CSc1nc(N)c(C(=O)Nc2ccc([N+](=O)[O-])cc2)s1` gave an Inhibition of 3.88%.
